Data taken from PubChem BioAssay (NCATS).
Unmarked numbers belong to inactive results. Results filed as inconclusive are left out. Activity calls are given as the source filed them. Unless noted, calls come from the whole dose curve; as a rule, active = well fitted curve in either direction with a large enough effect (not every such curve was filed as active); inconclusive = small, poorly fitted or top-dose-only effect, or another doubt; inactive = flat fitted curve, though single readings scatter.

Assays:
[1] = AP1 Signaling Pathway (AID 357); settings: ME-180 AP-1-bla reporter, EGF-induced, beta-lactamase ratio, 5 h; at 7.69 µM (top of the series) unless noted;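 note: ME-180 reporter cells stimulated with EGF at its EC50 level; % is set by controls: 0 for no effect and ±100 for the full control effect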
How it was run: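 Read-out was the 460nm/530nm emission ratio (excitation 405nm) after CCF4 loading for 2.5 hours at room temperature. Cells carried an AP-1-driven beta-lactamase reporter, were stimulated with EC50 EGF plus compound for 5 hours, and AC50 values came from titrations.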

[2] = biological target: Cytochrome P450 1A2 (Homo sapiens) (UniProt P05177); assay: p450-cyp1a2 (AID 410; calls by dose curve; note: potency is the fitted concentration of half-maximal effect;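 for activity change, negative = inhibition: -100% = full effect of reference inhibitor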)
Sequence of Cytochrome P450 1A2 (Homo sapiens) (P05177 whole entry, looked up): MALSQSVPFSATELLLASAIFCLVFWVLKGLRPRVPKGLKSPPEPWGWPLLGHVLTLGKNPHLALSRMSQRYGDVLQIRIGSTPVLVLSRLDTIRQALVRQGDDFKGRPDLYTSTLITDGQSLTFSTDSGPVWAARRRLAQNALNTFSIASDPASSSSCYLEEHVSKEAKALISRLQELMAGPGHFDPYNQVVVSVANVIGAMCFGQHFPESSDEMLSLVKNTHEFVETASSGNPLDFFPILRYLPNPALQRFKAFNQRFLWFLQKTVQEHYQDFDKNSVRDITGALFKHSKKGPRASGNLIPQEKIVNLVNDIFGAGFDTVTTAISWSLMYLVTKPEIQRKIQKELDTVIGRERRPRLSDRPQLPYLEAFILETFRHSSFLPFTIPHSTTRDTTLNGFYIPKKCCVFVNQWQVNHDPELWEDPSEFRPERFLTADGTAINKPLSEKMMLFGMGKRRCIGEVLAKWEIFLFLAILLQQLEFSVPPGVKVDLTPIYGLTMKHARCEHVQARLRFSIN
How it was run: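 Luminescent demethylation readout: Luciferin-ME (100uM, equal to Km) turned over by 20nM CYP1A2 for 60 min at room temperature after NADPH regeneration addition, following 10 min compound preincubation. Normalization used 57 uM furafylline as full inhibition.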

[3] = NFAT Signaling Pathway (AID 444); settings: Jurkat NFAT-bla M1, carbachol, beta-lactamase ratio, 5 h; at 7.69 µM (top of the series) unless noted;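 note: carbachol stimulus at about its EC50 of 1 µM final; % is set by controls: 0 for no effect and ±100 for the full control effect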
How it was run: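 Jurkat cells carrying an NFAT-driven β-lactamase reporter and co-transfected muscarinic M1 receptor were treated with compound plus carbachol (1 uM final, an EC50 level) for 5 h at 37 °C. CCF4 loading followed for 1 h at RT; 460/530 nm ratio gave %activity.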

[4] = Stat Signaling Pathway (AID 446); settings: ME-180 (cervical carcinoma) SIE beta-lactamase reporter, IL-6 stimulated, 5 h; at 7.69 µM (top of the series) unless noted;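 note: ME-180 cervical cancer cells given 40 pM IL-6 alongside compound; SIE-controlled beta-lactamase reporter measured as 460/530 nm FRET emission ratio; % is set by controls: 0 for no effect and ±100 for the full control effect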
How it was run: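 Normalization used AC90 stimulation (300 pM IL-6) and AC90 inhibition (125 nM pan-JAK inhibitor at 40 pM IL-6). The underlying signal is SIE-driven beta-lactamase in ME-180 cells after 5 h IL-6 exposure with compound.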

[5] = biological target: Glucocorticoid receptor (Homo sapiens) (UniProt P04150); assay: GR-GFP Redistribution (AID 450;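 active = compounds whose dose series gives a full or clear partial fitted curve of increased nuclear translocation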; note: potency is the fitted concentration of half-maximal effect); settings: U2OS GR-GFP nuclear translocation, laser cytometry, 2 h
Sequence of Glucocorticoid receptor (Homo sapiens) (P04150 whole entry, looked up, the tested form may be a part): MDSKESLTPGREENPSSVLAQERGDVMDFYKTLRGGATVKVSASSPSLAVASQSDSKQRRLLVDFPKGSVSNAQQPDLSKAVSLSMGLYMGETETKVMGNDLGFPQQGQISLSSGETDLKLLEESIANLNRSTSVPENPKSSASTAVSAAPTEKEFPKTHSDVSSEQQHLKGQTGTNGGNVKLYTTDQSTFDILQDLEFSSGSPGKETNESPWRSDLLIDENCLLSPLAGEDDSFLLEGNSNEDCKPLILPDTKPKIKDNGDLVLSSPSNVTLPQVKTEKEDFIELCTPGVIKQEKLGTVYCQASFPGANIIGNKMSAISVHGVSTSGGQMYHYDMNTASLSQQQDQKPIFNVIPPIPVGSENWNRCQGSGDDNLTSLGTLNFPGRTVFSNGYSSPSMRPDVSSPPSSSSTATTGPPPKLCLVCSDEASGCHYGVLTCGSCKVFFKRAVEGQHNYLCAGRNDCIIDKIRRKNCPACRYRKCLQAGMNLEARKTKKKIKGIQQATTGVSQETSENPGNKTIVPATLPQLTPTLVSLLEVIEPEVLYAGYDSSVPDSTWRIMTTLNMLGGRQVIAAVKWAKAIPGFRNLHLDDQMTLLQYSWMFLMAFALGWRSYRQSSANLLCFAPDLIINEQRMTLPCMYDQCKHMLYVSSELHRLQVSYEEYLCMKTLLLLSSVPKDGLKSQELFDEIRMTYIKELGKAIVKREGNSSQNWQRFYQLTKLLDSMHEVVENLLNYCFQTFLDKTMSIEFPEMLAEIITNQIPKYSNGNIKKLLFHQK

[6] = biological target: Glucocorticoid receptor (Homo sapiens) (UniProt P04150); assay: GR-EFC Redistribution (AID 451; calls by dose curve; note: potency is the fitted concentration of half-maximal effect); settings: CHO-K1 GR-EFC translocation, beta-gal luminescence, 2 h
How it was run: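 CHO-K1 cells stably expressing nuclear-localized β-gal enzyme acceptor and GR fused C-terminally to the enzyme donor fragment; ligand-driven nuclear translocation restores β-gal by complementation. Compounds titrated up to 46 uM final, 2 h at 37 °C; luminescence read.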

[7] = biological target: Mitogen-activated protein kinase 10 (Mus musculus) (UniProt Q61831); assay: JNK3 AlphaScreen Assay (AID 530);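 note: kinase came from lysate of stimulated human HepG2 cells; signal reports phosphorylation of biotinylated GST-cJun 1-79 at Ser73 with 10 µM ATP; % is set by controls: 0 for no effect and ±100 for the full control effect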
How it was run: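 Phosphorylation of biotinylated GST-cJun(1-79) at Ser73 is measured by AlphaScreen proximity luminescence. Enzyme is JNK3 in HepG2 lysates activated with interleukin-1beta and tumor necrosis factor alpha; ATP is 10 uM final.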

[8] = biological target: 3',5'-cyclic-AMP phosphodiesterase 4B (Homo sapiens) (UniProt Q07343); assay: qHTS Assay for Inhibitors of PDE-IV (AID 607; active = well fitted activation curve with a large enough effect in the main read-out, with a control signal flat, not every such curve was filed as active; note: % of control where 0% means no effect)
Sequence of 3',5'-cyclic-AMP phosphodiesterase 4B (Homo sapiens) (Q07343 whole entry, looked up): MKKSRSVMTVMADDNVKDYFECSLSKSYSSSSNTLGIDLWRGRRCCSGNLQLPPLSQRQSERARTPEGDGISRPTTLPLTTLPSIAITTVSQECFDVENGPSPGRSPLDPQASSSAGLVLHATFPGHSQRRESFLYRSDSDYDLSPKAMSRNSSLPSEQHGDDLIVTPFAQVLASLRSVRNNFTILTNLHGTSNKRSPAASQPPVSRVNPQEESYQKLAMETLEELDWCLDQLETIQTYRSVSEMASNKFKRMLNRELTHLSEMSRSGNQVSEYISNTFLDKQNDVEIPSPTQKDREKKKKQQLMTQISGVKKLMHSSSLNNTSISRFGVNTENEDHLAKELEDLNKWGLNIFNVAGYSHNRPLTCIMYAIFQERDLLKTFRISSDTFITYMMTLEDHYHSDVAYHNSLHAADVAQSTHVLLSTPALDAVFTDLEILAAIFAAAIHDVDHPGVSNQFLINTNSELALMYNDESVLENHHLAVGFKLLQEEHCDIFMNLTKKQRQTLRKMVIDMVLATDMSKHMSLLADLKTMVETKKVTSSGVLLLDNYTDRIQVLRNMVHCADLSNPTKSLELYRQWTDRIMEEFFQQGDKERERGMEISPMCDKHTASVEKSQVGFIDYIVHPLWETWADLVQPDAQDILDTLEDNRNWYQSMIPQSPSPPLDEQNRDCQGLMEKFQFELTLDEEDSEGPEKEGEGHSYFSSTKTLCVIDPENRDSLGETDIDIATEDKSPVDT
How it was run: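 HEK293 ACTOne cells with CNG channel (1000/well), endogenous PDE4; membrane potential dye, compounds up to 22.9 uM final. Fluorescence Ex 535/Em 590; RO 20-1724 (100 uM final) as reference.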

[9] = biological target: Guanine nucleotide-binding protein G(i) subunit alpha-1 (Homo sapiens) (UniProt P63096); assay: qHTS Assay for Inhibitors of RGS12 GoLoco Motif Activity (Green Fluorophore) (AID 879; active = well fitted curve in the direction sought with a large enough effect; an effect the other way counts as inactive or inconclusive;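 note: 0% = labeled peptide with Gαi1 and full inhibition = labeled peptide alone without protein; negative values mean loss of peptide binding seen as reduced polarization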)
Sequence of Guanine nucleotide-binding protein G(i) subunit alpha-1 (Homo sapiens) (P63096 whole entry, looked up): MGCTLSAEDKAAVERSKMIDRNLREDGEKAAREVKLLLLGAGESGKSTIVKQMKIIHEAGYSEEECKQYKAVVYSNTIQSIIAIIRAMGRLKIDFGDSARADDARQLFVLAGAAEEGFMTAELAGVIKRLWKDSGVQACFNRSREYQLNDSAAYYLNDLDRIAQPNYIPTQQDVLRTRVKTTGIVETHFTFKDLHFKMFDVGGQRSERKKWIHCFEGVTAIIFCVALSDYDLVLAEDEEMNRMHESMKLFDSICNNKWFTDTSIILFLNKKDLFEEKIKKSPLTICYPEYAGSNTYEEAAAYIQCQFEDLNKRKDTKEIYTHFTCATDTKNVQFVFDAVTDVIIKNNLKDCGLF
How it was run: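 A drop in FITC polarization marked displacement of the FITC-tagged RGS12 GoLoco peptide (10 nM) from Gαi1 (50 nM). Compounds were incubated 10 min at room temperature in Tris pH 7.5 buffer containing 150 mM NaCl, 0.1 mM GDP and 0.05% NP40; unlabeled peptide titration served as control.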

[10] = biological target: Muscarinic acetylcholine receptor M1 (Rattus norvegicus) (UniProt P08482); assay: qHTS Assay for Antagonists of Acetylcholine Muscarinic M1 Receptor: Kinetic Measurement of Intracellular Calcium Response (AID 943; active = well fitted curve in the direction sought with a large enough effect; an effect the other way counts as inactive or inconclusive;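 note: Fluo-4 calcium signal as peak divided by basal fluorescence over 4 min; nearly all actives have a fitted effect of over 75% in size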)
How it was run: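 Antagonism measured as reduction of carbachol-evoked (EC80, 100 nM final) calcium flux in rat M1-CHO cells after 10 min compound exposure. Fluo-4 signal read kinetically; ratio of maximal to basal fluorescence.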

[11] = biological target: Muscarinic acetylcholine receptor M1 (Rattus norvegicus) (UniProt P08482); assay: qHTS Assay for Antagonists of Acetylcholine Muscarinic M1 Receptor: Measurement of IP-One Response (AID 944; active = well fitted curve in the direction sought with a large enough effect; an effect the other way counts as inactive or inconclusive; note: nearly all actives have a fitted effect of over 75% in size)
How it was run: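 IP1 accumulation measured via TR-FRET between d2-IP1 and Eu-cryptate anti-IP1 antibody after carbachol (200 nM, EC80) stimulation for 30 min; rat M1-transfected CHO cells received compound 10 min before agonist.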

[12] = biological target: Pyruvate kinase (Leishmania mexicana) (UniProt Q27686); assay: qHTS Validation Assay for Inhibitors of Leishmania Mexicana Pyruvate Kinase (AID 945; active = well fitted curve in the direction sought with a large enough effect; an effect the other way counts as inactive or inconclusive;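 note: 0% = DMSO only neutral control wells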)
Sequence of Pyruvate kinase (Leishmania mexicana) (Q27686 2-499 E452W): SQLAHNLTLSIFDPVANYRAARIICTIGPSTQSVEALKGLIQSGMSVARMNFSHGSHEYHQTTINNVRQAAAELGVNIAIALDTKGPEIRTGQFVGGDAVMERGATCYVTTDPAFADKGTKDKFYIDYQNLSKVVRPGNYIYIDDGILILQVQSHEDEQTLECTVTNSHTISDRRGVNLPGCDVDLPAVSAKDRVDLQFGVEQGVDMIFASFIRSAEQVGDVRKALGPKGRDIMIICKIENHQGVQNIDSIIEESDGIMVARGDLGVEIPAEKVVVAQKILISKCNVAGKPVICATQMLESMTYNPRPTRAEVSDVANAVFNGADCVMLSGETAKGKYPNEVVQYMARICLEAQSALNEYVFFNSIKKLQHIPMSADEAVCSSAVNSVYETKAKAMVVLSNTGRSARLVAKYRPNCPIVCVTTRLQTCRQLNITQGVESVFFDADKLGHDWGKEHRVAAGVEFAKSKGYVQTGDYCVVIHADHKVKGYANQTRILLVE
How it was run: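 Compounds are tested as eight-point concentration series. Reactions contain 0.2 nM LmPYK E451W, 0.5 mM PEP, 0.1 mM ADP, 7 mM MgCl2 and 50 mM KCl at pH 7.2, run 1 h at room temperature, then read by PKLight luminescence.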

[13] = biological target: Pyruvate kinase PKM (Homo sapiens) (UniProt P14618); assay: qHTS Assay for Activators of Human Muscle Pyruvate Kinase (AID 954; active = well fitted curve in the direction sought with a large enough effect, not every such curve was filed as active;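 note: 0% = uninhibited enzyme and -100% = no enzyme or full thiadiazolimine inhibition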)
Sequence of Pyruvate kinase PKM (Homo sapiens) (P14618 whole entry, looked up): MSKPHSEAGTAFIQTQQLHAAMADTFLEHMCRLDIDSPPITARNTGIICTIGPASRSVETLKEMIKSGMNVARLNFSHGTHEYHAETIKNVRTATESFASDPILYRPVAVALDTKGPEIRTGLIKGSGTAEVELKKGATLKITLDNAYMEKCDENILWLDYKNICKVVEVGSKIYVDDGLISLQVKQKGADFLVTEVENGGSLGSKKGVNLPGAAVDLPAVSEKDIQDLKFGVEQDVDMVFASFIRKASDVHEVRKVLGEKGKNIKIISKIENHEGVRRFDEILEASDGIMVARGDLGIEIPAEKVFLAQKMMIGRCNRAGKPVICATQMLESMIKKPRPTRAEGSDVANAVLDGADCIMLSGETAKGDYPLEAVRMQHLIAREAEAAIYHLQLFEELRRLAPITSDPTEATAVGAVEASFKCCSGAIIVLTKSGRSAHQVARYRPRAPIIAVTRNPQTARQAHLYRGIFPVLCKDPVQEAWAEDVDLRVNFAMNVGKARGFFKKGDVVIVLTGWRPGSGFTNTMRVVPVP
How it was run: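 Compound pinned into substrate mix (0.5 mM PEP, 0.1 mM ADP), then 0.1 nM PKM2 added; 1 h, RT. Stop/detection luciferase reagent added, luminescence read. Normalized to no-inhibition and no-enzyme or reference-inhibitor controls.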

[14] = biological target: Alpha-galactosidase A (Homo sapiens) (UniProt P06280); assay: Counterscreen for Glucocerebrosidase Inhibitors: qHTS Assay for Human alpha-Galactosidase at pH 4.5 (AID 992; active = well fitted curve in the direction sought with a large enough effect; an effect the other way counts as inactive or inconclusive; note: 0% is about no effect)
How it was run: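 Steps: enzyme (2 nM final), then compound across 0.7 nM to 77 uM, then 80 uM fluorogenic galactopyranoside substrate; incubate 20 min at room temperature; quench at pH 10; measure fluorescence at 365/440 nm.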

[15] = biological target: alpha-glucosidase (Oryza sativa, rice) (UniProt Q653V4); assay: Counterscreen for Glucocerebrosidase Inhibitors: qHTS Assay for Rice alpha-Glucosidase at pH 5.0 (AID 997; active = well fitted curve in the direction sought with a large enough effect; an effect the other way counts as inactive or inconclusive;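 note: 0% = full activity with enzyme and -100% = basal without enzyme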)
How it was run: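 Endpoint fluorogenic assay at pH 5.0: compounds (0.7 nM to 77 uM) titrated against 4 nM rice enzyme and 400 uM 4-MU-alpha-glucoside for 20 min at room temperature; NaOH/glycine stop, read ex 365/em 440 nm, Hill-fitted AC50.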

[16] = biological target: Cytochrome P450 2D6 (Homo sapiens) (UniProt P10635); assay: qHTS Assay for Inhibitors and Substrates of Cytochrome P450 2D6 (AID 891; active = well fitted curve in the direction sought with a large enough effect; an effect the other way counts as inactive or inconclusive; note: nearly all actives have a fitted effect of over 60% in size; note: potency is the fitted concentration of half-maximal effect)
Sequence of Cytochrome P450 2D6 (Homo sapiens) (P10635 whole entry, looked up): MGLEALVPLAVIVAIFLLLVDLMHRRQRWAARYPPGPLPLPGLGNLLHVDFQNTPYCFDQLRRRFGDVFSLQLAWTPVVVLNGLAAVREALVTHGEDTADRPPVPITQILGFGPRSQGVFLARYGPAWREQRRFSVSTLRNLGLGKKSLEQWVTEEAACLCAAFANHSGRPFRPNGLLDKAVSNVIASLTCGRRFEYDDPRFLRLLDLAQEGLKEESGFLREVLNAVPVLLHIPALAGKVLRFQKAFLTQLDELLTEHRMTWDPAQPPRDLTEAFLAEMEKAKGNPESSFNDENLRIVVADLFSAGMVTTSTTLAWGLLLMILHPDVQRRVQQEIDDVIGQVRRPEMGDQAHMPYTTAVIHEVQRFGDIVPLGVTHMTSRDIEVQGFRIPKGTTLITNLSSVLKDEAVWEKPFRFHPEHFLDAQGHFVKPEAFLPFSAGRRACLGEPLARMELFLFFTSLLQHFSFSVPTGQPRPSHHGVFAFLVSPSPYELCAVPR
How it was run: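 Luminescent read-out of luciferin formed by 5 nM human CYP2D6 demethylating 30 uM Luciferin-ME EGE (Km level) over 60 min at room temperature after NADPH regeneration addition. Data normalized to full inhibition by 1.43 uM quinidine.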

[17] = biological target: Cytochrome P450 2C19 (Homo sapiens) (UniProt P33261); assay: qHTS Assay for Inhibitors and Substrates of Cytochrome P450 2C19 (AID 899; active = well fitted curve in the direction sought with a large enough effect; an effect the other way counts as inactive or inconclusive; note: nearly all actives have a fitted effect of over 60% in size; note: potency is the fitted concentration of half-maximal effect)
Sequence of Cytochrome P450 2C19 (Homo sapiens) (P33261 whole entry, looked up): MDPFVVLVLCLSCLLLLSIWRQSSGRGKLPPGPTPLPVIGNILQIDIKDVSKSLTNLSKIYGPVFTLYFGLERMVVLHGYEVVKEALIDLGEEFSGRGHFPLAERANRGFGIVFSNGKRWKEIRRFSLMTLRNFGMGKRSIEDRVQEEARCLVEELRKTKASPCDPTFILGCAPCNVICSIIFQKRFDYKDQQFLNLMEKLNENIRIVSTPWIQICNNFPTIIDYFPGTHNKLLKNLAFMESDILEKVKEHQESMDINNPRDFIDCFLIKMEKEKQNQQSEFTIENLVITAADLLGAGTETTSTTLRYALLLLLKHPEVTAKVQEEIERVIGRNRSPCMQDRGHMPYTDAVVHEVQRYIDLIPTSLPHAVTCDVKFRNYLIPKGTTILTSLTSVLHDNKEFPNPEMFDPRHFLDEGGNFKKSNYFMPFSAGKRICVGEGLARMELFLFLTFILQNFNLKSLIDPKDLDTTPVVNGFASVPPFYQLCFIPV
How it was run: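 In 50mM KPO4, the reaction held 5nM enzyme and KM-level (10uM) Luciferin-H EGE; it ran 60 min at 37C after NADPH regeneration and a 10 min compound preincubation. Luminescence values were scaled to 57uM ketoconazole as complete inhibition.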

[18] = biological target: Cytochrome P450 3A4 (Homo sapiens) (UniProt P08684); assay: qHTS Assay for Activators of Cytochrome P450 3A4 (AID 885; active = well fitted curve in the direction sought with a large enough effect; an effect the other way counts as inactive or inconclusive; note: nearly all actives have a fitted effect of over 65% in size)
Sequence of Cytochrome P450 3A4 (Homo sapiens) (P08684 whole entry, looked up): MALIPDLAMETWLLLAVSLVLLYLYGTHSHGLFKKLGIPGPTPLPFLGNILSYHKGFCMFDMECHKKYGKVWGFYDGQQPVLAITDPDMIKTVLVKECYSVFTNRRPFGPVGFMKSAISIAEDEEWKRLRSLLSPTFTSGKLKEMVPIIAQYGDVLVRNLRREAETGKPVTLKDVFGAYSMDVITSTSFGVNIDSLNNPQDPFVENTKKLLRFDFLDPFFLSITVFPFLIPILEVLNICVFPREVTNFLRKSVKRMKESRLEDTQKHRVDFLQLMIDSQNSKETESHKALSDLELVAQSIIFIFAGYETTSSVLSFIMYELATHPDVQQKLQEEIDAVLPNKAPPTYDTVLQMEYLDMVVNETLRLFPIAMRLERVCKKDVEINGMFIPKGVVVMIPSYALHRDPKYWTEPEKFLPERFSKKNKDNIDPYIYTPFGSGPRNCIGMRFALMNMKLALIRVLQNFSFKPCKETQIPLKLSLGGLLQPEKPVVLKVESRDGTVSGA
How it was run: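 Human CYP3A4 dealkylates Luciferin-PPXE to luciferin, which luciferase detection converts to light. Substrate was at its KM (25uM), buffer 200mM KPO4, reaction 60 min at RT.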

[19] = qHTS Assay for Identification of Small Molecule Agonists for Thrombopoietin (TPO) Signaling Pathway (AID 917; active = well fitted curve in the direction sought with a large enough effect; an effect the other way counts as inactive or inconclusive; note: % is set by controls: 0 for no effect and ±100 for the full control effect)
How it was run: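 Quantitative HTS for pathway activators: compounds were pin-transferred onto IL-3-starved Ba/F3 cells expressing human TPO receptor, TPO was added at its EC50 (26 pM final), and after 24 hrs at 37 C reporter luciferase was measured.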

Row | SMILES | activity change, negative = inhibition [1] | Potency [2] | activity change, negative = inhibition [3] | activity, negative = inhibition [4] | Potency [5] | Potency [6] | Potency [7] | Potency [8] | outcome [9] | Potency [10] | Potency [11] | outcome [12] | outcome [13] | outcome [14] | Potency [15] | Potency [16] | Potency [17] | Potency [18] | activity change, negative = inhibition [2] | outcome [19]
1 | Nc1nc(Nc2ccccc2)nc2c1ncn2[C@@H]1O[C@@H](CO)[C@H](O)[C@@H]1O | -5.61% [at 38 µM] | 31.6 µM (active) | -0.881% [at 38 µM] | 0.406% [at 38 µM] | > 46 µM | > 46 µM | inactive | inactive | inactive | inactive | inactive | inactive | inactive | inactive | inactive | – | – | – | – | –
2 | CC(C)N(Cc1ccccc1)S(=O)(=O)c1n[nH]c(C(C)(C)C)n1 | -0.248% | inactive | 4.29% | -2.12% | > 46 µM | > 9.22 µM | inactive | inactive | – | – | – | – | – | – | – | – | – | – | – | –
3 | CN(CCc1ccccn1)c1ccc2c(c1)Cc1ccccc1-2 | -10.1% | 0.631 µM (active) | -13.8% | 7.42% | > 46 µM | > 9.22 µM | inactive | inactive | – | – | – | – | – | – | – | 3.16 µM (active) | 0.794 µM (active) | – | – | –
4 | CC1=C(\C=C/C(C)=C/C=C\C(C)=C\C(=O)Nc2ccc(O)cc2)C(C)(C)CCC1 | -16.4% [at 38 µM] | inactive | -17.1% [at 38 µM] | -11.2% [at 38 µM] | > 46 µM | > 46 µM | inactive | inactive | – | – | – | – | – | – | – | inactive | – | – | – | –
5 | c1cncc(-c2cc(-c3cc(-c4cccnc4)n[nH]3)[nH]n2)c1 | 4.4% | 0.501 µM (active) | 14% | -1.32% | > 46 µM | > 9.22 µM | inactive | inactive | – | – | – | – | – | – | – | – | – | inactive | – | –
6 | O=C(Oc1ccc2c(c1)CN(Cc1ccccc1)CO2)c1ccccc1 | 10.8% | – | 13.3% | 2.87% | > 46 µM | > 9.22 µM | inactive | inactive | – | – | – | – | – | – | – | 0.501 µM (active) | – | inactive | -14.3% [at 2.29 µM] | –
7 | COc1cc(OC)cc([C@H](CNc2ncnc3c2ncn3[C@@H]2O[C@@H](CO)[C@H](O)[C@@H]2O)c2ccccc2C)c1 | -6.78% [at 38 µM] | inactive | 19.3% [at 38 µM] | 3.32% [at 38 µM] | > 46 µM | > 46 µM | inactive | inactive | – | – | – | – | – | – | – | – | inactive | – | – | –
8 | CN1CCc2c(cc(O)c(O)c2Cl)[C@H](c2cccc(Cl)c2)C1 | 26% [at 38 µM] | inactive | -25.3% [at 38 µM] | -20% [at 38 µM] | > 46 µM | > 46 µM | inactive | inactive | inactive | – | – | inactive | inactive | inactive | inactive | – | – | – | – | –
9 | C[C@]12C=CC(=O)C=C1CC[C@@H]1[C@H]3C[C@@H](O)[C@](O)(C(=O)CO)[C@]3(C)C[C@H](O)[C@]12F | -12.2% [at 38 µM] | inactive | -3.19% [at 38 µM] | -15.9% [at 38 µM] | 0.223 µM (active) | 0.273 µM (active) | inactive | inactive | – | – | – | – | – | – | – | inactive | – | – | – | –
10 | CN(C)C(=O)/N=N\C(=O)N(C)C | 9.37% [at 38 µM] | inactive | -14.2% [at 38 µM] | 5.55% [at 38 µM] | > 46 µM | > 46 µM | inactive | inactive | inactive | inactive | inactive | inactive | inactive | inactive | inactive | – | – | – | – | –
11 | CCNC(=O)[C@@H]1O[C@@H](n2cnc3c(NCc4ccccc4)ncnc32)[C@@H](O)[C@H]1O | -7.35% [at 38 µM] | inactive | 17% [at 38 µM] | -20.4% [at 38 µM] | > 46 µM | > 46 µM | inactive | inactive | – | – | – | – | – | – | – | inactive | inactive | – | – | –
12 | Nc1ncnc2c1ncn2[C@@H]1O[C@@H](C(=O)NC2CC2)[C@H](O)[C@@H]1O | -9.63% [at 38 µM] | inactive | -15.3% [at 38 µM] | -7% [at 38 µM] | > 46 µM | > 46 µM | inactive | – | inactive | inactive | inactive | inactive | inactive | inactive | inactive | – | – | inactive | – | inactive
13 | c1ccc2c(c1)nnn2CN1CCOCC1 | 1.95% | inactive | -0.506% | -18.4% | > 46 µM | > 9.22 µM | inactive | inactive | – | – | – | – | – | – | – | inactive | – | – | – | –
